PubChem BioAssay (NCATS)
Where “and” joins values, the source holds several entries; their conditions need not be identical. Equal values may be shown once. Records with an inconclusive call do not appear. Calls of active or inactive are those of the source. Unless noted, calls come from the whole dose curve.

Tests used:
[1] = target: Glucocorticoid receptor (Homo sapiens) (UniProt P04150); test: qHTS assay for small molecule agonists of glucocorticoid receptor signaling (AID 588532; active = well fitted curve in the direction sought with a large enough effect in the signal ratio, with a control signal flat; the % refers to the signal ratio;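 note: 100% = dexamethasone at 0.1 µM and 0% = DMSO only wells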); conditions: HeLa MMTV-bla, beta-lactamase ratio, agonist, 18 h; stronger effect = higher value; percent of dexamethasone control, DMSO zero
In short: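 Stimulation of a glucocorticoid response element-driven beta-lactamase gene was measured in HeLa cells. Responses were scaled between DMSO basal and 0.1 uM dexamethasone, then fitted for half-maximal stimulation.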

[2] = target: Glucocorticoid receptor (Homo sapiens) (UniProt P04150); test: qHTS assay for small molecule antagonists of glucocorticoid receptor signaling (AID 588533; active = well fitted inhibition curve with a large enough effect in the signal ratio, with a control signal flat, not every such curve was filed as active; the % refers to the signal ratio;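 note: cells stimulated with 2 nM dexamethasone as agonist; % is set by controls: 0 for no effect and ±100 for the full control effect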); conditions: HeLa MMTV-bla, GRE beta-lactamase ratio, antagonist mode, 18 h; series mostly up to 76.8 µM
In short: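 Antagonist-mode qHTS: compound titrations added to GRE-bla HeLa cells, then dexamethasone 2 nM final; 18 h, 37 C. CCF4 FRET fluorescence normalized to dexamethasone and DMSO; IC50 from Hill fit.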

[3] = target: Peroxisome proliferator-activated receptor gamma (Homo sapiens) (UniProt P37231); test: qHTS assay for small molecule agonists of peroxisome proliferator-activated receptor gamma signaling (AID 588536; active = well fitted curve in the direction sought with a large enough effect in the signal ratio, with a control signal flat, not every such curve was filed as active; the % refers to the signal ratio;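 note: 0% = DMSO basal wells and 100% = rosiglitazone at 2 µM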); conditions: HEK293 PPARg-UAS-bla, beta-lactamase ratio, 16 h, percent of rosiglitazone response, DMSO as zero; series mostly up to 76.7 µM
In short: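 Cells were plated and held 6–6.5 h at 37 C, then compounds were added as a titration series. After a further 16 h, CCF4 dye was loaded for 2 h at room temperature and emission at 460/530 nm recorded.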

[4] = target: Peroxisome proliferator-activated receptor gamma (Homo sapiens) (UniProt P37231); test: qHTS assay for small molecule antagonists of peroxisome proliferator-activated receptor gamma signaling (AID 588537; active = well fitted inhibition curve with a large enough effect in the signal ratio, with a control signal flat, not every such curve was filed as active; the % refers to the signal ratio;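 note: reporter cells co-stimulated with 50 nM rosiglitazone agonist during compound treatment; % of control where 0% means no effect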); conditions: HEK293 PPARg-UAS-bla, beta-lactamase ratio, antagonist mode; series mostly up to 76.8 µM
In short: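 Compounds are tested as concentration series for inhibition of rosiglitazone-driven (50 nM) reporter expression in GeneBLAzer PPAR-gamma-UAS-bla HEK293 cells. After 16 h at 37 C, CCF4 substrate is added for 2 h at room temperature and blue/green fluorescence is measured.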

[5] = qHTS assay for small molecule agonists of retinoid X receptor alpha signaling (AID 588544); conditions: HEK293T RXRa-UAS-bla, beta-lactamase reporter, 18 h; 530 nm emission;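 for activation: 0% = DMSO basal wells and 100% = reference agonist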
[6] = target: Retinoic acid receptor RXR-alpha (Homo sapiens) (UniProt P19793); test: as above; conditions: HEK293T RXRa-UAS-bla, beta-lactamase reporter, 18 h; series mostly up to 76.7 µM
[7] = qHTS assay for small molecule antagonists of peroxisome proliferator-activated receptor delta signaling (AID 588535; active = well fitted inhibition curve with a large enough effect in the signal ratio, with a control signal flat, not every such curve was filed as active; the % refers to the signal ratio;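 for max response: cells co-treated with a PPAR-delta agonist as stimulator during compound exposure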); conditions: HEK293T PPARd-UAS-bla, beta-lactamase FRET ratio, 18 h; 460 nm channel
In short: (§1)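 Inhibition of PPAR-delta response element-driven beta-lactamase expression is measured in HEK293T cells exposed to a compound titration series for 18 hrs at 37 C. Half-maximal inhibition comes from Hill equation fitting.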

[8] = target: Peroxisome proliferator-activated receptor delta (Homo sapiens) (UniProt Q03181); test: as above; conditions: HEK293T PPARd-UAS-bla, beta-lactamase FRET ratio, 18 h; series mostly up to 76.7 µM
In short: as §1

[9] = target: Vitamin D3 receptor (Homo sapiens) (UniProt P11473); test: qHTS assay for small molecule antagonists of vitamin D receptor signaling (AID 588541); conditions: HEK293T VDR-UAS-bla, beta-lactamase ratio, antagonist mode; series mostly up to 76.7 µM;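 note: receptor activated by calcitriol during compound treatment; % is set by controls: 0 for no effect and ±100 for the full control effect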
In short: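 VDR-UAS-bla HEK293T cells (2000/well, 2% charcoal-stripped FBS) were treated with titrated compounds plus 1-alpha,25-dihydroxyvitamin D3 (50 nM or 3 nM final) for 16 h at 37 C. CCF4 beta-lactamase fluorescence was read; Hill fits gave IC50.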

[10] = target: Vitamin D3 receptor (Homo sapiens) (UniProt P11473); test: qHTS assay for small molecule agonists of vitamin D receptor signaling (AID 588543); conditions: HEK293T VDR-UAS-bla, beta-lactamase ratio, 16 h; series mostly up to 76.8 µM;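 note: 0% = DMSO basal and 100% = reference agonist control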
In short: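 β-lactamase reporter, VDR-UAS-bla HEK293T, agonist mode. Cells plated 5 h at 37 °C, compound titration 16 h at 37 °C, CCF4 dye 2 h RT, ratio 460/530 nm. Hill fit → EC50, efficacy vs 50 nM 1α,25-(OH)2D3.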

Peroxisome proliferator-activated receptor delta (Homo sapiens), sequence (Q03181 whole entry, looked up): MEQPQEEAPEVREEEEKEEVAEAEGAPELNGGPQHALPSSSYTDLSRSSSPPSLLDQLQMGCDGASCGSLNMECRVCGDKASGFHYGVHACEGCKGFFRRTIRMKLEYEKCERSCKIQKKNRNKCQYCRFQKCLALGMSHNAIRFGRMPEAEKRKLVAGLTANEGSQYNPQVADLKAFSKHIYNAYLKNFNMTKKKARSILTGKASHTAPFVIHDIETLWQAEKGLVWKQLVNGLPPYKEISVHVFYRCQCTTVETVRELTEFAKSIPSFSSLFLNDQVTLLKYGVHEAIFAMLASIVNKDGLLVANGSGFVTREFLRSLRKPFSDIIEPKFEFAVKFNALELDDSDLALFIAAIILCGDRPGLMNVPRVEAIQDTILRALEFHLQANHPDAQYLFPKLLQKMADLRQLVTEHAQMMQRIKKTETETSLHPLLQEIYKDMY
Glucocorticoid receptor (Homo sapiens), sequence (P04150 whole entry, looked up): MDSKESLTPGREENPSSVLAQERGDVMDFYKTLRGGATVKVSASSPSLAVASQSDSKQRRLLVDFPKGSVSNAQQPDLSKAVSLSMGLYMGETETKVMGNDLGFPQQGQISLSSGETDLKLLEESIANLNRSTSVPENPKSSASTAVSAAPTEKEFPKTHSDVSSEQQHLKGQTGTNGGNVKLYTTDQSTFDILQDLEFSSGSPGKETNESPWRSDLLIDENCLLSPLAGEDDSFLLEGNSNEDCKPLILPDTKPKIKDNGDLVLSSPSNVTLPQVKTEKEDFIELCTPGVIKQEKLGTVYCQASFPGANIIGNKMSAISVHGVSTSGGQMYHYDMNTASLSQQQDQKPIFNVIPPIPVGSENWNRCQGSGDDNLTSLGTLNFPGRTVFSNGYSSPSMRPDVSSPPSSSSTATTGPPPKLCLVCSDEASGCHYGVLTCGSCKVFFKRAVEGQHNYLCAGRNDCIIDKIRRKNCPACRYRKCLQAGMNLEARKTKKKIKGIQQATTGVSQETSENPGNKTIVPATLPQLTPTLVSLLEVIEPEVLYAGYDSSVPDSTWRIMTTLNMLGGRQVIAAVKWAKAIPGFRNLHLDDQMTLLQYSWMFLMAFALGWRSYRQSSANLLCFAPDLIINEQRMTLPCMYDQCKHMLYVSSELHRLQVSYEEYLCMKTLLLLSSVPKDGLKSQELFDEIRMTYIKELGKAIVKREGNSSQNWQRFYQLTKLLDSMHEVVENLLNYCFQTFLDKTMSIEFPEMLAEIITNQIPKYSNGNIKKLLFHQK
Vitamin D3 receptor (Homo sapiens), sequence (P11473 whole entry, looked up): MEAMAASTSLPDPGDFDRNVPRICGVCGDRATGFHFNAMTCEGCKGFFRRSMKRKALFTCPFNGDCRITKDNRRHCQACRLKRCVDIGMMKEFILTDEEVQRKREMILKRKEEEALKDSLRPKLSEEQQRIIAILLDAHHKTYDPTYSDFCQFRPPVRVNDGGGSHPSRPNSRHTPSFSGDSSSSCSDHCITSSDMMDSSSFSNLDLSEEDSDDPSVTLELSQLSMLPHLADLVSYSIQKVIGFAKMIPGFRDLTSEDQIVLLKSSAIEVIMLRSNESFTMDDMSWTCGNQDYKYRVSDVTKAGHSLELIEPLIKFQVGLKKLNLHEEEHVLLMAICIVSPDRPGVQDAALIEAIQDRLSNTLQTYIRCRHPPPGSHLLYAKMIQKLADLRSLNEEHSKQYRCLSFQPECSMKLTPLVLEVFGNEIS
Peroxisome proliferator-activated receptor gamma (Homo sapiens), sequence (P37231 whole entry, looked up): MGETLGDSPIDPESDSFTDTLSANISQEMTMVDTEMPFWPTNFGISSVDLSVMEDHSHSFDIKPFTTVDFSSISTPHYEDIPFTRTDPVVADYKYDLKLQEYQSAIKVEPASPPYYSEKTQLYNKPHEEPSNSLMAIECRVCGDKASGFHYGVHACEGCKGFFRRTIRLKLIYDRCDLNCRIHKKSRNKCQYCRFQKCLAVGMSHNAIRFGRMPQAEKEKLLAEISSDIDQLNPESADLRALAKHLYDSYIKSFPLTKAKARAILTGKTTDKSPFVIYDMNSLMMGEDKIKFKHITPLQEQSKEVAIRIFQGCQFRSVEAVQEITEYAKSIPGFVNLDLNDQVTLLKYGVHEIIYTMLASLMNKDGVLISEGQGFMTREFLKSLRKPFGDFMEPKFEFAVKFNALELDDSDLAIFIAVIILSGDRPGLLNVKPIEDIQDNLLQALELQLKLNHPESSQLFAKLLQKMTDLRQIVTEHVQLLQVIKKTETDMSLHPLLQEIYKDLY
Retinoic acid receptor RXR-alpha (Homo sapiens), sequence (P19793 whole entry, looked up): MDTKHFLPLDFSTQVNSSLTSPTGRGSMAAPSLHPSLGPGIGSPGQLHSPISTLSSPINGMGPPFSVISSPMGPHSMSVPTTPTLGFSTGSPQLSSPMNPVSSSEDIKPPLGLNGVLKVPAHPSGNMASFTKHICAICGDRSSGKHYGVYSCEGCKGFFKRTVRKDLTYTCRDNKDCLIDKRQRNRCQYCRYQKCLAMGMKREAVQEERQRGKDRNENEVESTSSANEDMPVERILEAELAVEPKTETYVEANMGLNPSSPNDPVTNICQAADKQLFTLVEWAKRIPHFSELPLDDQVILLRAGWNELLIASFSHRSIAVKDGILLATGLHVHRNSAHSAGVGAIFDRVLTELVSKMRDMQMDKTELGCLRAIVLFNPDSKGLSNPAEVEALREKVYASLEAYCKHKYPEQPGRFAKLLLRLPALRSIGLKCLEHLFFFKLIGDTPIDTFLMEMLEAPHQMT

Row | SMILES | activation [1] | outcome [2] | outcome [3] | outcome [4] | max response [5] | outcome [6] | max response [7] | outcome [8] | outcome [9] | outcome [10]
1 | CC(=O)Nc1ccc(C(=O)O)cc1 | -0.936% (inactive) | inactive | inactive | inactive | -5.85% | inactive | – | – | – | –
2 | CC(=O)Nc1cccc(O)c1 | – | – | inactive | – | 11% | inactive | – | – | – | –
3 | COc1ccc(O)cc1 | -2.84% (inactive) | inactive | – | – | -5.99% | inactive | 3.48% | inactive | inactive | inactive
4 | COC(=O)c1ccc(O)cc1 | 15.6% (inactive) | inactive | inactive | inactive | 3.58% | inactive | 34.1% | inactive | inactive | inactive
5 | Cc1c(N(C)C)c(=O)n(-c2ccccc2)n1C | 1.22% (inactive) and -3.75% (inactive) | inactive | – | – | -14.4% and -18.2% | inactive | 15.6% | inactive | inactive | inactive
6 | O=C(O)CCCCC1CCSS1 (centres undefined) | -0.0197% (inactive) and 20% (inactive) | inactive | inactive | inactive | – | – | 4.26% | inactive | inactive | inactive
7 | CC1CC(OC(=O)c2ccccc2O)CC(C)(C)C1 (centres undefined) | 2.49% (inactive) | inactive | inactive | – | – | – | 23.9% | inactive | – | –
8 | CC(=O)OCC(COC(C)=O)OC(C)=O | -5.82% (inactive) | inactive | inactive | inactive | -12.6% and -13.8% | inactive | -24.1% and 22.8% | inactive | inactive | inactive
9 | Cc1cc(C)nc(NS(=O)(=O)c2ccc(N)cc2)n1 | 5.22% (inactive) and 0.742% (inactive) | inactive | inactive | – | -3.23% and 6.31% | inactive | 18.4% and -14.9% | inactive | – | –
10 | Cc1cccc(Nc2ccccc2C(=O)O)c1C | – | inactive | – | – | – | – | – | – | – | –
11 | FC(F)(F)C(Cl)Br (centres undefined) | -1.46% (inactive) | inactive | inactive | inactive | -10.5% | inactive | -35.1% | inactive | – | –
12 | CC(=O)Nc1ccccc1 | -0.909% (inactive) | inactive | inactive | inactive | -17.4% | inactive | 17.1% | inactive | inactive | inactive
13 | O=C1C(c2[nH]c3ccccc3c2O)=Nc2ccccc21 | 5.37% (inactive) | inactive | – | – | 16.9% | inactive | 32.9% | inactive | – | –
14 | CC(C)=CCC/C(C)=C/CO | – | inactive | inactive | inactive | -9.95% | inactive | -8.02% | inactive | inactive | –
15 | Cc1c(C(=O)NCCO)[n+](=O)c2ccccc2n1[O-] | 0.345% (inactive) | inactive | inactive | – | -9.58% | inactive | -20% | inactive | inactive | –
16 | CCCCCC(N)=O | – | – | inactive | inactive | -21.2% | inactive | -31.8% | inactive | inactive | inactive

Row | SMILES | activation [1] | outcome [2] | outcome [3] | outcome [4] | max response [5] | outcome [6] | max response [7] | outcome [8] | outcome [9] | outcome [10]
17 | CC[N+](CC)(CC(=O)Nc1c(C)cccc1C)Cc1ccccc1 | – | – | inactive | inactive | -1.28% | inactive | – | – | inactive | inactive
18 | O=C(OOC(=O)c1ccccc1)c1ccccc1 | 6.15% (inactive) | inactive | inactive | inactive | -15.8% | inactive | – | – | – | –
19 | Cc1ccc(C(C)C)c(O)c1 | -10.5% (inactive) | inactive | inactive | – | -0.0487% | inactive | -0.969% | inactive | inactive | inactive
20 | Cc1cc(O)cc(C)c1Cl | – | inactive | inactive | inactive | -3.04% | inactive | 24.1% | inactive | – | –
21 | OC[C@@H](O)[C@@H](O)[C@H](O)[C@H](O)CO | – | – | inactive | inactive | -0.766% | inactive | – | – | inactive | inactive
22 | Nc1ccc(S(=O)(=O)c2ccc(N)cc2)cc1 | – | – | inactive | inactive | 9.37% | inactive | -19.4% and 10.1% | inactive | – | –
23 | CCCC(O)C(CC)CO (centres undefined) | – | – | inactive | – | -0.667% | inactive | 2.27% | inactive | – | –
24 | O=C(c1ccccc1)C(O)c1ccccc1 (centres undefined) | 2.68% (inactive) and -5.31% (inactive) | inactive | inactive | inactive | 1.82% and 5.17% | inactive | -5.59% and -16% | inactive | inactive | inactive
25 | CCN(CC)C(=O)c1cccc(C)c1 | -2.58% (inactive) and -6.82% (inactive) | inactive | inactive | inactive | -4.92% and 6.96% | inactive | -21.8% | inactive | inactive | inactive
26 | C=CCNC(N)=S | – | – | inactive | – | 14.7% | inactive | 13.5% | inactive | inactive | inactive
27 | Cc1cc(=O)[nH]c(=S)[nH]1 | -0.999% (inactive) | inactive | inactive | inactive | -2.22% | inactive | – | – | inactive | inactive
28 | CCCCCCCCCCCCCCCCCCO | -8.91% (inactive) | inactive | inactive | inactive | -0.452% | inactive | 2.82% | inactive | inactive | inactive
29 | CCCCOC(=O)c1ccc(N)cc1 | -4.26% (inactive) | – | inactive | – | 8.21% | inactive | – | – | inactive | inactive
30 | CCCCCCCC(=O)OCC(COC(=O)CCCCCCC)OC(=O)CCCCCCC | 2.19% (inactive) | inactive | inactive | – | -2.18% | inactive | 17.8% | inactive | inactive | inactive
31 | CC(=O)NS(=O)(=O)c1ccc(N)cc1 | -1.25% (inactive) | inactive | – | – | -19.7% | inactive | 26.9% | inactive | inactive | inactive
32 | O=C1c2cccc(O)c2C(=O)c2c(O)cccc21 | – | – | – | inactive | – | – | – | – | – | inactive
